Laboratory results from PubChem BioAssay (NCATS).
Results filed as inconclusive are left out. Activity calls are given as the source filed them. Unless noted, calls follow the shape of the dose curve; as a rule, active = well fitted curve in the direction sought with a large enough effect; inconclusive = small, poorly fitted or top-dose-only effect, or another doubt; inactive = no such curve, though single readings can be large; an effect the other way counts as inactive or inconclusive.

How the values were obtained:
[1] = qHTS to identify inhibitors of the type 1 interferon - major histocompatibility complex class I in skeletal muscle: primary screen against the NCATS Mechanism Interrogation Plate v5.0 (MIPE) Libary (AID 1347411); also: nearly all actives have a fitted effect of over 65% in size; also: potency is read from the fitted curve at half-maximal effect
How it was run: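 Immortalized human C25cl48 myoblasts with HiBit knocked into endogenous HLA-B*08:01 were stimulated with 4.0 ng/ml IFN-beta and exposed to compounds (11-point 1:3 titration, top 46 uM final) for 24 hrs at 37 C; HiBiT lytic luminescence measured.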

[2] = target: Protein phosphatase 1D (Homo sapiens) (UniProt O15297); assay: RapidFire Mass Spectrometry qHTS Assay for Modulators of WT P53-Induced Phosphatase 1 (WIP1) (AID 1347424);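 also: amount of dephosphorylated VEPPL-S-QETFS peptide product formed by WIP1; series mostly up to about 63 µM; plate controls were DMSO wells for no effect and GSK830371 inhibitor control at 10 µM for full effect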
Sequence of Protein phosphatase 1D (Homo sapiens) (O15297 whole entry, looked up): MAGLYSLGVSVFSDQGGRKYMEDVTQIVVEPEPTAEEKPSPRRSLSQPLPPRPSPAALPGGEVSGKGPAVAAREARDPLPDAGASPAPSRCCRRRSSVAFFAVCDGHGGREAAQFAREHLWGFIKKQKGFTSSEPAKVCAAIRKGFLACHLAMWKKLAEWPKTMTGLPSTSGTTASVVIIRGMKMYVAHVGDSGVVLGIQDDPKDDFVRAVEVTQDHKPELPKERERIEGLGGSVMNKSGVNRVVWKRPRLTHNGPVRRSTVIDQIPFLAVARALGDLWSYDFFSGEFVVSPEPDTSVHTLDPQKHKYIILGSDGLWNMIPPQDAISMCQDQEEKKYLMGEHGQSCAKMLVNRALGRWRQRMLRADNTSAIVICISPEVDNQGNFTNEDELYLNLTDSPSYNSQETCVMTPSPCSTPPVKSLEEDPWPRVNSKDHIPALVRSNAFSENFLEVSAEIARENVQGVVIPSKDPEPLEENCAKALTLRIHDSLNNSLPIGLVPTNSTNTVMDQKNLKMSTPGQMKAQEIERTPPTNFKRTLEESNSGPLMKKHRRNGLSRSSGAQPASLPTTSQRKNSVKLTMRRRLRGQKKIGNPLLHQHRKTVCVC
How it was run: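 WIP1 (10 nM final) was preincubated 1 h at room temperature with compounds in Tris-HCl pH 7.5, 30 mM MgCl2, TCEP, EGTA, BSA; 2 uM VEPPL-pS-QETFS phosphopeptide was added for 5 min, quenched with formic acid, and dephosphorylated product quantified by RapidFire MS.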

[3] = target: Protein phosphatase 1D (Homo sapiens) (UniProt O15297); assay: Rhodamine-PBP qHTS Assay for Modulators of WT P53-Induced Phosphatase 1 (WIP1) (AID 1347425); also: % of control where 0% means no effect
How it was run: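 The read-out is the change in Rhodamine-PBP fluorescence (f1 - f0, ex 525/em 598 nm) as Pi is released, read each minute for 11 min. Final reaction: 5 nM WIP1, 10 uM phosphopeptide VEPPL-pS-QETFS, 10 uM Rh-PBP, 50 mM Tris-HCl pH 7.5, 30 mM MgCl2. Compound was preincubated with enzyme for 1 hour at room temperature.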

[4] = Primary qHTS for inhibitors of La Crosse Virus (LACV) - induced cell death in SH-SY5Y cells (AID 1508616);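 also: top concentration of the series differs between compounds; 0% = infected DMSO wells and 100% = uninfected DMSO wells; higher means more rescue of cells from virus-induced death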
How it was run: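 Luminescent ATP readout (ATPLite 1step, 5 min room temperature) measured rescue from LACV-induced death after 6 days of infection at 0.01 MOI; normalized to infected DMSO wells and uninfected DMSO wells.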

[5] = target: Calcium and integrin-binding protein 1 (Homo sapiens) (UniProt Q99828); assay: Primary qHTS for Identification of Calcium Integrin Binding Protein 1 (CIB1) Competitor (AID 1508620);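 also: GST tagged CIB1 binding a fluorescein labelled alphaIIb integrin peptide tracer; top concentration of the series differs between compounds; % is scaled to controls: 0 for no effect and ±100 for the full control effect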
Sequence of Calcium and integrin-binding protein 1 (Homo sapiens) (Q99828 whole entry, looked up): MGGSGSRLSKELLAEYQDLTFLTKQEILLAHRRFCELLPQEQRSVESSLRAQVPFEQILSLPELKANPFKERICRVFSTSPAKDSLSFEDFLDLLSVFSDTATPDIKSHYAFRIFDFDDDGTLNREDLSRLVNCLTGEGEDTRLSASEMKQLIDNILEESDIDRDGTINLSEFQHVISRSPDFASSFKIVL
How it was run: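 Fluorescence polarization competition: CIB1-GST (1 uM final) preincubated with compound 15 min at room temperature, then FITC-labeled alphaIIb peptide (100 nM final) added for another 15 min. Polarization read at Ex 480/Em 540.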

[6] = Primary qHTS for small molecule stabilizers of the endoplasmic reticulum resident proteome: Secreted ER Calcium Modulated Protein (SERCaMP) assay (AID 1508630); also: % is scaled to controls: 0 for no effect and ±100 for the full control effect
How it was run: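 GLuc-SERCaMP-expressing SH-SY5Y cells, pretreated 16 h with compound, are challenged with thapsigargin to empty ER calcium stores; after 4 h, coelenterazine is added directly to the medium and luminescence is imaged.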

[7] = A High-Content qHTS Against Drug Library for the Identification of Small Molecules that Inhibit DYT1 Early Onset Primary Dystonia-Associated Cell Pathology (AID 1645839; calls by dose curve; also: series mostly up to about 46 µM)
How it was run: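 Readout: %pathology, the punctate EGFP-TorsinA distribution from imaging, as the primary channel and cell count as the toxicity counterscreen. HEK293 Flp-In cells expressing delE TorsinA were induced with tetracycline and treated with compound for 48 h.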

[8] = target: Cytochrome P450 2D6 (Homo sapiens) (UniProt P10635); assay: Cytochrome P450 family 2 subfamily D member 6 (CYP2D6) small molecule antagonists: luciferase biochemical (cell-free) qHTS assay (AID 1645840; active = well fitted curve in the direction sought with a large enough effect in the repeat runs; an effect the other way counts as inactive or inconclusive; also: nearly all actives have a fitted effect of over 55% in size; also: potency is read from the fitted curve at half-maximal effect)
Sequence of Cytochrome P450 2D6 (Homo sapiens) (P10635 whole entry, looked up): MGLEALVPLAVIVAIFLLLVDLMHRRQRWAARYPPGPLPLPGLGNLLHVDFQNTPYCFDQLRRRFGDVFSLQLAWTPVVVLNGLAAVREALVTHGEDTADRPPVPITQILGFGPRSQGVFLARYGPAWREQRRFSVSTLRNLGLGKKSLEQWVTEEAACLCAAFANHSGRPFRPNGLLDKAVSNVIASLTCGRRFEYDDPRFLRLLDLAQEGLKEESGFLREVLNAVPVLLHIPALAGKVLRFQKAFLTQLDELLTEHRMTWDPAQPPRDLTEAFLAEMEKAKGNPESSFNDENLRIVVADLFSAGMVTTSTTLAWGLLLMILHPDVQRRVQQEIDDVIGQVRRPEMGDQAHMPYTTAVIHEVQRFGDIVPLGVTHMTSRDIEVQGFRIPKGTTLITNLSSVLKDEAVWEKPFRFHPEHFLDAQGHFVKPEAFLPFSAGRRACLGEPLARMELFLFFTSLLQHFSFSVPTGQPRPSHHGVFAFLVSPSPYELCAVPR
How it was run: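 P450-Glo luminescent screen: recombinant CYP2D6 enzyme–proluciferin substrate mix preincubated with compound 10 min at room temperature, then NADPH regeneration added for 1 h at room temperature. Detection reagent added for 20 min; luciferin light read as relative luminescence units.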

[9] = target: Cytochrome P450 2C9 (Homo sapiens) (UniProt P11712); assay: Cytochrome P450 family 2 subfamily C member 9 (CYP2C9) small molecule antagonists: luciferase biochemical (cell-free) qHTS assay (AID 1645842; active = well fitted curve in the direction sought with a large enough effect in the repeat runs; an effect the other way counts as inactive or inconclusive; also: nearly all actives have a fitted effect of over 55% in size; also: potency is read from the fitted curve at half-maximal effect)
Sequence of Cytochrome P450 2C9 (Homo sapiens) (P11712 whole entry, looked up): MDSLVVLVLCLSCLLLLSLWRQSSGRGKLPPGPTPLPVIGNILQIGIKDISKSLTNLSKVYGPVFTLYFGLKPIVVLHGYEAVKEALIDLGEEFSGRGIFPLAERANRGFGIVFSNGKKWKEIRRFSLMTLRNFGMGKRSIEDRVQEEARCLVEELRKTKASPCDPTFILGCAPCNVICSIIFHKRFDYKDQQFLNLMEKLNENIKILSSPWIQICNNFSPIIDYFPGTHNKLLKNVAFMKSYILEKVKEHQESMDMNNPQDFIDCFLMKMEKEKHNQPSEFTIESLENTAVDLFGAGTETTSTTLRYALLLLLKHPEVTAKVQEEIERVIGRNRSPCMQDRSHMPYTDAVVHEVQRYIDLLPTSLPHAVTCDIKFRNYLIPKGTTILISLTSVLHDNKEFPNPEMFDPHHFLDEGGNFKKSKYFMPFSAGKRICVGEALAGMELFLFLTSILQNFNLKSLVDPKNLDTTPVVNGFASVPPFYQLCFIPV
How it was run: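 Luminescence, after 20 min with luciferin detection reagent, reflected CYP2C9 turnover during a 1 h NADPH-driven reaction at 37C. Enzyme-substrate mix contained 0.4% bovine serum albumin and was preincubated with compound 10 min at room temperature.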

[10] = qHTS for inhibitors of adenylyl cyclases using a fission yeast platform: a pilot screen against the NCATS LOPAC library (AID 1347410);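 also: plate controls were DMSO vehicle for no effect and DPI positive control for full effect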
How it was run: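 Growth medium went into the plates first, then compounds were pinned (final up to 57 µM), then CHP2027 yeast were added. Plates were incubated overnight (18 h) at 30C in the dark, and GFP was measured by laser scanning cytometry.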

[11] = Validation qHTS assay for inhibitors of Activation Induced Cytidine Deaminase (AID): UDG Counterscreen signal (AID 1347427); also: 0% is about no effect
How it was run: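 Counterscreen read of UDG activity (2 U/mL, 4/3x) in the FRET deamination format with AID (1 uM, 4/3x), DJC20/DJC23 substrates (250 nM, 4x), 4 h at room temperature. NaOH stop, fluorescence at 560 ex/665 em.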

[12] = target: Single-stranded DNA cytosine deaminase (Homo sapiens) (UniProt Q9GZX7); assay: Validation qHTS assay for inhibitors of Activation Induced Cytidine Deaminase (AID): AID signal (AID 1347429); also: % is scaled to controls: 0 for no effect and ±100 for the full control effect
Sequence of Single-stranded DNA cytosine deaminase (Homo sapiens) (Q9GZX7 whole entry, looked up): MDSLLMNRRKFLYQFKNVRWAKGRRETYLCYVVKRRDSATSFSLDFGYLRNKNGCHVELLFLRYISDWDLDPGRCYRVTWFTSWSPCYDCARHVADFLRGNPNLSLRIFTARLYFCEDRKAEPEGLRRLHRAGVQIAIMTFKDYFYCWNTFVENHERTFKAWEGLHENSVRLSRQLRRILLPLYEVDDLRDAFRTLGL
How it was run: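 AID and UDG were combined and compounds added at final up to 114 uM, then DJC20/DJC23 FRET substrate was added for 4 hr at room temperature. NaOH was then added for 30 min before fluorescence was read at 540/590 nm.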

[13] = target: Calcium and integrin-binding protein 1 (Homo sapiens) (UniProt Q99828); assay: Validation qHTS for Identification of Calcium Integrin Binding protein 1 (CIB1) Competitor (AID 1508618); also: % is scaled to controls: 0 for no effect and ±100 for the full control effect
How it was run: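 CIB1-GST (1 uM final) incubated 15 min at room temperature with compounds (up to 114 uM), then FITC-labelled alphaIIb peptide (100 nM) added. FP read (Ex 480/Em 540) after 15 min, pH 7.4 buffer containing 5 mM CaCl2.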

[14] = target: Papain (Carica papaya) (UniProt P00784); assay: Primary qHTS assay for inhibitors of the protease papain (AID 1645873);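 also: papain turnover of Z-FR-AMC read as the AMC fluorescence gain over 10 min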; also: potency is read from the fitted curve at half-maximal effect
Sequence of Papain (Carica papaya) (P00784 whole entry, looked up): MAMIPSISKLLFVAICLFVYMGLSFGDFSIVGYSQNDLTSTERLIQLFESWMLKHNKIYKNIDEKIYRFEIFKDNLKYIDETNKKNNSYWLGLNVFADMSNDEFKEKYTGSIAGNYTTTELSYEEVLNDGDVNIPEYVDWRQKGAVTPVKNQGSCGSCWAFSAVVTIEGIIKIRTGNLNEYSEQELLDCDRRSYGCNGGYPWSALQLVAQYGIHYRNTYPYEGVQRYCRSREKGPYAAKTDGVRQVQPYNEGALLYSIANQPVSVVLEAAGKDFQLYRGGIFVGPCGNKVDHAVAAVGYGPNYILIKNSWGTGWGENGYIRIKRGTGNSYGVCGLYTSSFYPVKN

[15] = target: Cytochrome P450 3A4 (Homo sapiens) (UniProt P08684); assay: Cytochrome P450 family 3 subfamily A member 4 (CYP3A4) small molecule antagonists: luciferase qHTS assay (AID 1645841; active = well fitted curve in the direction sought with a large enough effect in the repeat runs; an effect the other way counts as inactive or inconclusive; also: nearly all actives have a fitted effect of over 45% in size)
Sequence of Cytochrome P450 3A4 (Homo sapiens) (P08684 whole entry, looked up): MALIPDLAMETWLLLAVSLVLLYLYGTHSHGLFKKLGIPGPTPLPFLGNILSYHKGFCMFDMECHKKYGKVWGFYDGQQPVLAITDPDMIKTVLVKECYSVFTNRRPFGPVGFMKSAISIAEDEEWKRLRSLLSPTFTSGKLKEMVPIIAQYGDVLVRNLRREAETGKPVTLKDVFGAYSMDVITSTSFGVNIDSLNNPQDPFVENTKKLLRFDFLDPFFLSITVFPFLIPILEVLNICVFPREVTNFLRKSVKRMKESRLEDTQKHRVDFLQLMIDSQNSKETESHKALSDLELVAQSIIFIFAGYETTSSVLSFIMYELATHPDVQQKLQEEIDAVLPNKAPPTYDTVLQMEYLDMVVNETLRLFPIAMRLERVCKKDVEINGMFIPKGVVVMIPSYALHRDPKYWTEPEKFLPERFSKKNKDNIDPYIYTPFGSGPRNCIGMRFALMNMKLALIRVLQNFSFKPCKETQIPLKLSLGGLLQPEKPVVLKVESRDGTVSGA
How it was run: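 P450-Glo CYP3A4 enzyme with proluciferin substrate was preincubated with DMSO-dissolved compounds for 10 min at room temperature. NADPH regeneration solution started a 1 h reaction. Detection reagent stopped it, and luminescence was read after 20 min.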

[16] = target: N-terminal Xaa-Pro-Lys N-methyltransferase 1 (Homo sapiens) (UniProt Q9BV86); assay: Confirmatory qHTS for Inhibitors of N-terminal methyltransferase 1 (NTMT1): MTaseGlo Assay (AID 1645874); also: potency is read from the fitted curve at half-maximal effect; nearly all actives have a fitted effect of over 65% in size
Sequence of N-terminal Xaa-Pro-Lys N-methyltransferase 1 (Homo sapiens) (Q9BV86 whole entry, looked up): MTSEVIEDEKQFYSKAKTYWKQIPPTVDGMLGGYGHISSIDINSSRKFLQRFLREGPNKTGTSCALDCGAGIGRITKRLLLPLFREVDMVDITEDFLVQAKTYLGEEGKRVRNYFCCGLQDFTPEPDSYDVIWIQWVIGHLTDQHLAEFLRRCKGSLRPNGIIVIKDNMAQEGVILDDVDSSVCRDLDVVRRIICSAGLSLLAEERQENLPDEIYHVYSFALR
How it was run: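 qHTS format: NTMT1 125 nM, SAM 100 uM, peptide SPKRIA 1 uM final; 15 min compound preincubation, 30 min reaction at room temperature. MTase-Glo luminescence.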

[17] = Counterscreen qHTS for small molecule stabilizers of the endoplasmic reticulum resident proteome: GLuc-NoTag assay (AID 1508627);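 also: SH-SY5Y cells given compound then 100 nM thapsigargin to empty ER calcium; series mostly up to about 76 µM; 0% = thapsigargin alone and -100% = DMSO vehicle control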
How it was run: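 SH-SY5Y cells stably expressing constitutively secreted GLuc (no SERCaMP tag) were pre-incubated 5 h, treated with compound for 19 h, then 100 nM thapsigargin for 4 h at 37C; medium GLuc read by coelenterazine luminescence.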

[18] = Confirmatory qHTS for small molecule stabilizers of the endoplasmic reticulum resident proteome: Secreted ER Calcium Modulated Protein (SERCaMP) assay (AID 1508628);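 also: SH-SY5Y cells given compound 16 h then thapsigargin 100 nM for 4 h; series mostly up to about 76 µM; % is scaled to controls: 0 for no effect and ±100 for the full control effect; nearly all actives have a fitted effect of over 40% in size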
How it was run: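 We seeded SH-SY5Y-GLuc-SERCaMP cells, added compounds (three concentrations in the primary run, eleven up to 76.6 uM in confirmation), incubated 16 h, depleted ER calcium with thapsigargin, and read luciferase 4 h later.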

[19] = Cell Viability qHTS for small molecule stabilizers of the endoplasmic reticulum resident proteome (AID 1508629); details: cell viability counter-screen, 100 nM thapsigargin for final 4 h

CC(=O)CC(c1ccccc1)c1c(O)c2ccccc2oc1=O (stereo unspecified)
inactive: outcome [2] | outcome [3] | Potency [4] | outcome [5] | Potency [6] | Potency [7] | Potency [8]
active: Potency [1] 13.1 µM

CC[C@H](C)C(=O)O[C@H]1C[C@@H](C)C=C2C=C[C@H](C)[C@H](CC[C@@H]3C[C@@H](O)CC(=O)O3)[C@H]21
inactive: Potency [1] | outcome [2] | outcome [3] | Potency [4] | outcome [5] | Potency [6] | Potency [7]

COc1ncnc(NS(=O)(=O)c2ccc(N)cc2)c1OC
inactive: Potency [1] | outcome [2] | outcome [3] | Potency [4] | outcome [5] | Potency [6] | Potency [7] | Potency [8] | Potency [9]

CN(Cc1cc(Br)cc(Br)c1N)C1CCCCC1
active: Potency [8] 0.0195 µM
inactive: Potency [1] | outcome [2] | outcome [3] | Potency [4] | outcome [5] | Potency [6] | Potency [7]

CC(C)C1CCC(C(=O)N[C@H](Cc2ccccc2)C(=O)O)CC1 (stereo partly specified)
inactive: Potency [1] | outcome [2] | outcome [3] | Potency [4] | outcome [5] | Potency [6] | Potency [7] | Potency [8]

CCOC(=O)[C@H](CCc1ccccc1)N[C@H]1CS[C@H](c2cccs2)CN(CC(=O)O)C1=O
inactive: Potency [1] | outcome [2] | outcome [3] | Potency [4] | outcome [5] | Potency [6] | Potency [7] | Potency [8] | Potency [9]

C[C@]12C=CC(=O)C=C1CC[C@@H]1[C@@H]2C(=O)C[C@@]2(C)[C@H]1CC[C@]2(O)C(=O)CO
inactive: Potency [1] | outcome [2] | outcome [3] | Potency [4] | outcome [5] | Potency [6] | Potency [7]

CCCCS(=N)(=O)CCC(N)C(=O)O (stereo unspecified)
inactive: outcome [10] | Potency [1] | outcome [11] | outcome [12] | Potency [4] | outcome [13] | outcome [5] | Potency [6] | Potency [14]

CC1=NN(c2ccccc2)C(=O)C1
inactive: Potency [1] | outcome [2] | outcome [3] | Potency [4] | outcome [5] | Potency [6] | Potency [7]

O=S(=O)(O)CCS
inactive: Potency [1] | outcome [2] | outcome [3] | Potency [4] | outcome [5] | Potency [6] | Potency [7] | Potency [8] | outcome [15] | Potency [9]

COc1cc2nc(N3CCCN(C)CC3)nc(NC3CCN(Cc4ccccc4)CC3)c2cc1OC
inactive: outcome [10] | outcome [11] | outcome [12] | outcome [13] | outcome [5] | Potency [6]
active: Potency [14] 25.1 µM

COc1cc2ncnc(Nc3cccc(Cl)c3)c2cc1OC
inactive: outcome [10] | outcome [11] | outcome [12] | Potency [4] | outcome [13] | outcome [5] | Potency [6] | Potency [14]
active: Potency [1] 29.4 µM | Potency [9] 8.49 µM | Potency [16] 12.6 µM

CCN(CC)CC#CCOC(=O)C(O)(c1ccccc1)C1CCCCC1 (stereo unspecified)
active: Potency [8] 3.01 µM | Potency [9] 7.56 µM
inactive: outcome [10] | outcome [11] | outcome [12] | Potency [4] | Potency [6] | Potency [14]

CNS(=O)(=O)CCc1ccc2[nH]cc(C3CCN(C)CC3)c2c1
inactive: outcome [10] | outcome [2] | outcome [3] | Potency [4] | outcome [13] | outcome [5] | Potency [6] | Potency [7] | Potency [9] | Potency [14]

Cc1ccc(S(=O)(=O)N[C@@H](Cc2ccccc2)C(=O)CCl)cc1
inactive: outcome [10] | outcome [11] | outcome [12] | outcome [5] | Potency [6] | Potency [14]

O=C(O)C1CCCN(CCC=C(c2ccccc2)c2ccccc2)C1 (stereo unspecified)
inactive: outcome [10] | Potency [1] | outcome [11] | outcome [12] | Potency [4] | outcome [13] | outcome [5] | Potency [6] | Potency [14]

CC(C)NCC(O)c1ccc(NS(C)(=O)=O)cc1 (stereo unspecified)
inactive: outcome [10] | Potency [1] | outcome [11] | outcome [12] | Potency [4] | outcome [13] | outcome [5] | Potency [6] | Potency [14]

CCOc1cc(N)c(Cl)cc1C(=O)NCC1CN(Cc2ccc(F)cc2)CCO1 (stereo unspecified)
inactive: Potency [1] | outcome [2] | outcome [3] | Potency [4] | outcome [5] | outcome [17] | Potency [18] | max response [19] -7.94% | Potency [6] | Potency [9]
active: Potency [8] 15.5 µM

Nc1nc(N)c2nc(CNc3ccc(C(=O)NC(CCC(=O)O)C(=O)O)cc3)cnc2n1 (stereo unspecified)
inactive: outcome [10] | Potency [1] | outcome [11] | outcome [12] | Potency [4] | outcome [5] | Potency [6]
active: Potency [14] 3.55 µM

Cc1nnc(C(=O)NC(C)(C)c2nc(C(=O)NCc3ccc(F)cc3)c(O)c(=O)n2C)o1
inactive: Potency [1] | outcome [2] | outcome [3] | Potency [4] | outcome [5] | Potency [6] | Potency [7] | Potency [8] | Potency [9]

NC(=O)c1cccc(N)c1
inactive: outcome [10] | Potency [1] | outcome [11] | outcome [12] | Potency [4] | outcome [13] | outcome [5] | Potency [6]

COc1cc(NCc2ccc3nc(N)nc(N)c3c2C)cc(OC)c1OC
active: Potency [1] 26.2 µM | Potency [8] 6.92 µM | Potency [9] 12.3 µM
inactive: outcome [2] | outcome [3] | Potency [4] | outcome [5] | Potency [6] | Potency [7]

Nc1nc(F)nc2c1ncn2[C@@H]1O[C@H](CO)[C@@H](O)[C@@H]1O
inactive: Potency [1] | outcome [2] | outcome [3] | Potency [4] | outcome [5] | Potency [6] | Potency [7] | Potency [8] | Potency [9]
